Screen size: about 16,000 compounds; about 5,700 (36%) were called active. Another 24% or so got no clear call; they are omitted. The list shows a part of the results. A number with no mark means an inactive call. Calls come from the whole dose curve; as a rule, active = well fitted curve in the direction sought with a large enough effect; inconclusive = small, poorly fitted or top-dose-only effect, or effect the other way; inactive = no such curve, though single readings can be large or run the other way.
% is set by controls: 0 for no effect and ±100 for the full control effect.

Cytochrome P450 1A2 (Homo sapiens), sequence (P05177 whole entry, looked up): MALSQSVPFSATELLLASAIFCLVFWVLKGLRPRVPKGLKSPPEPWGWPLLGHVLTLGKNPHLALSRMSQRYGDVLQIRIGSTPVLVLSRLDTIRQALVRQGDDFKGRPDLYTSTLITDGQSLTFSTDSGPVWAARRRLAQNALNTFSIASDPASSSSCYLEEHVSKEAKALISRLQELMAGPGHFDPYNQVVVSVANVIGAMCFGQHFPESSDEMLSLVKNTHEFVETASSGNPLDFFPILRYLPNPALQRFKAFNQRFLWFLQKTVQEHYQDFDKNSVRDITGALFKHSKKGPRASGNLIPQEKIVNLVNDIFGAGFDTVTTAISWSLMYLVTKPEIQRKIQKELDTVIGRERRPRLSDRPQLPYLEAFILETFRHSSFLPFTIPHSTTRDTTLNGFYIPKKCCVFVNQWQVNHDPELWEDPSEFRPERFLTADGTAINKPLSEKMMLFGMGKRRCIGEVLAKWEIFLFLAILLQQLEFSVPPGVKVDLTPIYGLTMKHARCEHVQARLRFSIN

The experiment concerns the target Cytochrome P450 1A2 (Homo sapiens) (UniProt P05177). As to the kind of experiment: Cytochrome panel assay with activity outcomes. Particulars: recombinant CYP, pro-luciferin dealkylation, luminescence, p450-cyp1a2; series mostly up to 57.1 µM; activity, negative = inhibition: at the top concentration.
Turning to `Cc1ccc(/C=C2\Sc3ccccc3C2=O)s1`, the AC50 is 1.78 µM (active).

With `COc1ccc(CNc2ncnc3ccc(-c4ccc(N(C)C)cc4)cc23)c(OC)c1`, the AC50 is 2.51 µM (active).

Regarding `COc1cnc(-c2ccccn2)nc1Oc1ccc(Cl)c2ccccc12`, the AC50 was 5.62 µM (active).

In the case of `CC(C)C(=O)Nc1ccc(C(=O)NNC(=O)C(c2ccccc2)c2ccccc2)cc1`, the AC50 result was “inactive”.

As to `Cc1ccc2nc(NC(=O)COC(=O)c3ccc(Br)o3)sc2c1`, the half-maximal activity concentration (AC50) is 4.47 µM (active).

Take `COc1ccc(NC(=O)c2cc(-c3cccnc3)nc3ccc(C)cc23)cc1OC`: the “activity, negative = inhibition” value is -24.8%.

Regarding `O=C(CCN1C(=O)C2C3C=CC(C3)C2C1=O)Nc1ccc2ncccc2c1` (stereo not given), the “activity, negative = inhibition” value was -7.75%.

`Cc1nc2cncnc2n(Cc2ccc(F)cc2)c1=O`: the AC50 was 10 µM (active).

For `c1ccc2c[n+](Cc3ccnc4ccccc34)ccc2c1`, the activity, negative = inhibition was -21.8% [at 2.29 µM].

With `C[C@]12CC[C@H]3c4ccc(OC[C@H]5CO5)cc4CC[C@H]3[C@H]1CC[C@@H]2O`, the “activity, negative = inhibition” value is -8.48% [at 11.4 µM].

On to `COC(=O)[C@@H]1O[C@@H](SCCN)[C@@H](O)[C@H](O)[C@H]1O`, for which the “activity, negative = inhibition” value was 10.2% [at 2.29 µM].

In the case of `Cc1ccc[n+](CC(=O)c2cc3ccccc3oc2=O)c1`, the “activity, negative = inhibition” value is 6.85%.

As to `COc1ccc2c(OC)c3ccoc3nc2c1OC`, the AC50 was 0.0794 µM (active).

Consider `c1ccc2cc(-c3cc(-c4cc(-c5ccc6ccccc6c5)on4)no3)ccc2c1`, for which the AC50 was 1.58 µM (active).

Regarding `C=CCNC(=S)N/N=C/c1ccc(-c2cc(Cl)ccc2Cl)o1`, the AC50 is 0.112 µM (active).

For the compound `COc1cccc(-c2cc3nc(-c4ccccc4)cc(N4CCC5(CC4)OCCO5)n3n2)c1`, the AC50 was 0.251 µM (active).

Take `Cc1ccc(Sc2nc(-c3ccccc3)ccc2C#N)cc1`: the AC50 is 2.82 µM (active).

In the case of `O=C(c1ccncc1)N1CCC2(CCCN(Cc3ccncc3)C2)CC1`, the AC50 was 6.31 µM (active).

For `O=[N+]([O-])c1cc(Cc2cc([N+](=O)[O-])c3cccnc3c2O)c(O)c2ncccc12`, the activity, negative = inhibition was -31.1% [at 2.29 µM].

For the compound `CCOC(=O)CN(C(=O)CCC(=O)Nc1cc(C)on1)C(C(=O)NC1CCCC1)c1cccnc1` (stereo not given), the “activity, negative = inhibition” value was -2.53%.

Take `CCCCNC(=O)CCn1c(=S)[nH]c2cc3c(cc2c1=O)OCO3`: the AC50 is 2.51 µM (active).

With `C=C1C=C(Br)C2(OCCCO2)[C@H]2OC12` (stereo not given in full), the activity, negative = inhibition was -2.64% [at 11.4 µM].

With `CCCCCCCCC(=O)N/N=C/c1ccccn1`, the AC50 is 4.47 µM (active).

For `COc1ccc(-n2ccnc2SCC(=O)Nc2ccccc2)cc1`, the AC50 was 12.6 µM (active).

For the compound `CC#CCOC(=O)c1c(C)nc2sc3c(c2c1N)CC[C@@H](O)C3`, the AC50 was 0.0251 µM (active).

Take `CC(C)CN(CC(C)C)C1=N/C(=C\c2ccco2)C(=O)N1c1ccccc1`: the “activity, negative = inhibition” value is -23.4%.

Regarding `NS(=O)(=O)c1cc(Cl)c(Cl)c(S(N)(=O)=O)c1`, the AC50 entry is “inactive”.

`S=C(NCc1ccco1)N1CCN(C(c2ccccc2)c2ccccc2)CC1`: the “activity, negative = inhibition” value was 4.67%.

Consider `CN(C)CCCNC(=O)CCc1nc2ccccc2c(=O)[nH]1`, for which the “activity, negative = inhibition” value was -6.97%.

For `CCCC[C@H]1C[C@@H]1[C@@H]1N(P(=O)(c2ccccc2)c2ccccc2)C[C@@](O)(c2ccccc2)CC12CC2`, the “activity, negative = inhibition” value is -2%.

As for `CCOC(=O)Cn1c(=O)oc2cc(S(=O)(=O)NCCc3ccc(OCC)c(OCC)c3)ccc21`, the AC50 was 12.6 µM (active).

As for `O=C(O)Cc1cc(Cl)ccc1O`, the activity, negative = inhibition is -16.6% [at 11.4 µM].

In the case of `Cc1cc(=Nc2ccc3c(c2)c(N)cc(C)[n+]3C)nc(N)n1C`, the “activity, negative = inhibition” value was -5.28% [at 2.29 µM].

Consider `CCOc1ccc(-c2c[n+](=O)c3c(n2[O-])CCCC3)c(OCC)c1`, for which the “activity, negative = inhibition” value was -21%.

On to `COc1ccc2[nH]cc(CCNc3ncncc3-c3ccc(N(C)C)cc3)c2c1`, for which the AC50 was 0.251 µM (active).

Take `CNC(=O)CCc1nc(-c2ccc(C(C)(C)C)cc2)no1`: the AC50 is 6.31 µM (active).

For `COc1ccc(C(=O)NCCCN2CCOCC2)cc1OC`, the “activity, negative = inhibition” value is -0.134%.

Take `CCNc1ncc2nc(C)c(=O)n(CCc3ccccc3)c2n1`: the AC50 was 1.58 µM (active).

As for `O=C(CCn1nc(-c2ccc(Cl)cc2)ccc1=O)N1CCOCC1`, the “activity, negative = inhibition” value is -24%.

For the compound `O[C@]1(c2ccccc2)c2ccccc2NC2=NCCN21`, the “activity, negative = inhibition” value was -14.8% [at 11.4 µM].

With `COCCCNC(=O)C(=O)N/N=C/c1ccc(OCC(=O)Nc2cccc(Cl)c2C)c(OC)c1`, the AC50 result is “inactive”.

As for `COc1ncc2nc(-c3cc(F)cc(F)c3)c(=O)n(CCC#N)c2n1`, the concentration at half-maximal activity (AC50) was 6.31 µM (active).

As to `CCOc1ccc(C(=O)Nc2ccc(Cl)cn2)cc1Cl`, the AC50 is 1.26 µM (active).

On to `CCOc1cc(/C=C2/C(=N)N3C=CSC3=NC2=O)ccc1OCCCOc1ccccc1C`, for which the “activity, negative = inhibition” value was -27.4%.

Take `COC(=O)c1cnn(C(=O)c2cc(OC)ccc2Br)c1N`: the AC50 was 28.2 µM (active).

Consider `Cn1c(-c2sc(=S)n(-c3ccccc3)c2N)nc2ccccc21`, for which the AC50 was 0.708 µM (active).

`CC[N+](CC)(CC)CCOc1cccc(OCC[N+](CC)(CC)CC)c1OCC[N+](CC)(CC)CC`: the “activity, negative = inhibition” value is 10.9%.

As for `COc1cccc([C@@H]2Oc3ccc(OC)cc3C(=O)[C@H]2O)c1`, the activity, negative = inhibition was 2.62% [at 11.4 µM].

On to `COCCCN1C(=O)C(=O)/C(=C(/O)c2ccc(OC)cc2C)C1c1cccnc1` (stereo not given), for which the “activity, negative = inhibition” value is 3%.

With `CCOC(=O)c1cnc(SCCc2ccccc2)nc1N`, the AC50 was 25.1 µM (active).

In general, AC50 refers to the concentration giving half of the maximal activity seen.

The values are drawn from PubChem BioAssay AID1851 (National Center for Advancing Translational Sciences (NCATS), 2009).
